Hits are enriched below; roughly 1.8% of the tested compounds scored in any of these assays.
MEP2-GFP yeast – modulators of TOR pathway MEP2-GFP in S. cerevisiae; GFP response vs DMSO, % at 10 µM; AID 2016; S. cerevisiae MEP2-GFP strain, flow cytometry GFP, 3 h; 100% = DMSO control level; actives 0.51% (n = 330,000);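 active = GFP response versus DMSO above a set limit, roughly screen mean plus 3 SD, cut at about 180% in these data; inconclusive = fewer than 70 cells counted for a yeast strain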;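 also: median GFP fluorescence of the barcode-gated MEP2-GFP cells per well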
RPL19A TOR yeast – modulators of TOR pathway RPL19A-GFP in S. cerevisiae; S. cerevisiae RPL19A-GFP strain, flow cytometry, 3 h; active compounds read low; percent response vs DMSO, % at 10 µM; actives 0.3% (n = 330,000);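 active = percent response vs DMSO below 50%; inconclusive = fewer than 70 events counted for the yeast strain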;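 also: median channel GFP fluorescence of the barcoded RPL19A-GFP strain; lower means less RPL19A-GFP as with rapamycin TOR inhibition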
Myeloid diff MLP – myeloid differentiation induction; actives 1% (n = 360,000); calls only at 10 µM; ER-HoxA9 myeloid progenitors, lysozyme-GFP differentiation, flow cytometry; AID 624256;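 active = normalized GFP-positive differentiation at or above the plate's own cutoff, the solvent-only control mean plus 3 SD; inconclusive = no clear call, values can overlap the other calls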;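 also: cells exposed to compound for four days before flow analysis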
LAP4 TOR yeast – alters LAP4-GFP fluorescence in TOR pathway yeast screen. S. cerevisiae LAP4-GFP multiplex, flow cytometry GFP, 3 h; median GFP as percent of DMSO wells. GFP response vs DMSO, % at 10 µM. actives 0.34% (n = 320,000). AID 2023;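 active = GFP response vs DMSO above a set limit, about the screen mean plus 3 SD, cut at about 150% in these data; inconclusive = under 70 cell events counted for the yeast strain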
AGP1-GFP MLPCN – modulators of TOR pathway AGP1-GFP in S. cerevisiae; S. cerevisiae AGP1-GFP multiplex flow cytometry, 3 h; GFP as percent of DMSO wells; GFP response vs DMSO, % at 10 µM; actives 0.02% (n = 320,000); AID 2066;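 active = GFP response relative to DMSO above a set limit, near screen average plus 3 SD, cut at about 150% in these data; inconclusive = fewer than 70 cells counted for the yeast strain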;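 also: median GFP channel fluorescence of the gated AGP1 strain per well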
CIT2 TOR yeast – alters CIT2-GFP fluorescence in TOR pathway yeast screen; S. cerevisiae CIT2-GFP strain, flow cytometry, 3 h; 100 means same as DMSO wells; GFP response vs DMSO, % at 10 µM; actives 0.065% (n = 320,000);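 active = GFP response relative to DMSO above a set limit, near the screen mean plus 3 SD, cut at about 150% in these data; inconclusive = Fewer than 70 cells measured for a yeast strain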;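 also: ratio of well median GFP fluorescence to mean of DMSO wells on the plate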
Myeloid diff CP1 – promotes myeloid progenitor differentiation; shares compounds with Myeloid diff MLP; ER-HoxA9 myeloid progenitors, GFP/Mac1 double-positive flow; calls only; actives 2% (n = 2,300);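 active = share of green or green-and-red cells above 9 and 9% in run 1 or 4 and 3% in run 2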
GFP autofluor – compound fluorescence in myeloid differentiation counter-screen; actives 7.4% (n = 2,300); fluorescence response, % (concentration not given with the values); shares compounds with Myeloid diff MLP; ER-HoxA9 myeloid progenitors, no estrogen, GFP autofluorescence flow cytometry; vehicle wells 0%, positive control 100%; AID 651707;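 active = over 5% cells positive for green fluorescent reporter, or over 2% positive for both it and APC stain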
Numbers stand for hits; n = inactive; u = inconclusive; x = no result given; + = active, no number.

SMILES	MEP2-GFP yeast	RPL19A TOR yeast	Myeloid diff MLP	LAP4 TOR yeast	AGP1-GFP MLPCN	CIT2 TOR yeast	Myeloid diff CP1	GFP autofluor
CC(NC(=O)c1c(N)[nH]c(C(=O)c2ccccc2)c1-c1ccccc1Br)c1cccc2ccccc12 (stereo unspecified)	x	x	n	x	x	x	x	x
CCN(Cc1ccccc1)C(=O)C1CCN(C/C(C)=C/c2ccccc2)CC1	n	n	n	n	n	n	n	n
NC(=O)c1ccc(N2CCN(c3ccccc3F)CC2)c([N+](=O)[O-])c1	n	n	n	n	n	n	n	n
COc1ccc(CN2c3c(Br)cccc3C(=O)CS2(=O)=O)cc1	x	x	+	x	x	x	n	n
Cc1cc(=O)oc2cc(OCC(=O)OCC(=O)Nc3c(C)n(C)n(-c4ccccc4)c3=O)ccc12	n	n	n	n	n	n	x	x
CCCCN1C(=O)c2ccc(C(=O)NC3(C)CCS(=O)(=O)C3)cc2C1=O (stereo unspecified)	n	n	+	n	n	n	n	n
Cc1ccc(Cn2c(=O)n(-c3ccccc3)c(=O)c3ccc(C(=O)NCc4ccco4)cc32)cc1	n	n	n	n	n	n	n	n
COc1ccccc1Nc1nnc(Cc2ccccc2)c(=O)[nH]1	n	n	n	n	n	n	x	x
O=C(O)C1CCCC2CN3CCc4c([nH]c5ccccc45)C3C(O)C21 (stereo unspecified)	n	n	n	n	n	n	n	n
CCOC(=O)CSC1=NC(=O)/C(=C\c2ccc(OC(C)=O)cc2)S1	n	n	n	n	n	n	x	x
Cc1nc2nc(-c3ccco3)[nH]n2c(=O)c1C	n	n	n	n	n	x	n	n
C=C(c1cn(C(C)=O)c2ccccc12)c1cn(C(C)=O)c2ccccc12	x	x	n	x	x	x	n	n
COc1ccc(-c2c(C#N)c(SCC(=O)c3cc4ccccc4oc3=O)nc(C)c2C(=O)Nc2ccccc2)cc1	n	n	u	n	n	n	x	x
Nc1c(Cl)cc2c(c1Br)Cc1ccccc1-2	x	x	n	x	x	x	x	x
CCCCCN(C(=O)NC(=O)Nn1cnnc1)S(C)(=O)=O	n	n	+	n	n	n	n	n
Cc1cc(NC(=O)CSc2nnc(Nc3ccccc3)s2)no1	n	n	n	n	n	n	x	x
c1ccc(-n2cc(CN3CCCC3)c(-c3ccc4c(c3)OCO4)n2)cc1	n	n	n	n	n	n	x	x
OCC[C@H]1C[C@H](O)[C@@H](O)[C@@]2(OCCCc3ccccc32)O1	n	n	+	n	n	n	n	n
CCOC(=O)[C@H]1[C@H]2COc3ccccc3[C@@H]2N2C(=O)c3cc(F)c(F)cc3NC(=O)[C@@]12C	x	x	n	x	x	x	x	x
CC(C)C(=O)Nc1ccc(Cl)cc1-c1nc2ccccc2[nH]c1=O	n	n	n	n	n	n	x	x
Cc1cccc(NC(=O)CSc2nc(=O)n(CCCN3CCOCC3)c3c2CCCC3)c1	n	n	+	n	n	n	n	n
O=C(CN1CCCCC1)Nc1nnc(-c2ccc([N+](=O)[O-])cc2)s1	n	n	n	n	n	n	n	n
CNc1ccc([N+](=O)[O-])cc1-c1nc2ccccc2[nH]c1=O	n	n	+	n	n	n	n	n
Cc1ccc(C2c3[nH]c4ccccc4c3C[C@H]3C(=O)N(c4ccccc4C(=O)N4CCC[C@@H]4C(=O)O)C(=O)N23)cc1 (stereo partly specified)	n	n	n	n	n	n	x	x
N#CCC(=O)N/N=C/c1ccc(OCC(=O)Nc2ccc(F)cc2)cc1	n	n	n	n	n	n	x	x
SMILES	MEP2-GFP yeast	RPL19A TOR yeast	Myeloid diff MLP	LAP4 TOR yeast	AGP1-GFP MLPCN	CIT2 TOR yeast	Myeloid diff CP1	GFP autofluor
O=C(Nc1cnn(Cc2ccc(Cl)cc2)c1)c1cnccn1	n	n	n	n	n	n	x	x
C[C@H](CO)N1C[C@H](C)[C@@H](CN(C)C(=O)Nc2ccccc2)Oc2cc(Br)ccc2S1(=O)=O	x	x	n	x	x	x	x	x
CS(=O)(=O)N1CCC(C(=O)Nc2ccccc2Cl)CC1	n	n	n	n	n	n	x	x
Nc1nc(-c2ccc(Oc3ccccc3)cc2)c(CC(=O)O)s1	n	n	n	n	n	n	n	n
Cc1ccc(-c2nc3ccccc3[nH]2)s1	n	n	n	n	x	n	x	x
C/C(=N/NC(=O)c1cccc(C)c1)c1c(O)cc(C)oc1=O	n	n	n	n	n	n	n	n
Cn1cc(Br)cc2nc(C(F)(F)F)nc1-2	n	n	+	n	n	n	n	n
COc1ccc(/C=C/C(=O)NC2CCCCCCC2)cc1S(=O)(=O)N1CCOCC1	n	n	n	n	n	n	n	n
Cc1cccc(C)c1NC(=O)Nc1cccs1	n	n	n	n	n	n	n	n
CCc1ccc(OCC(=O)NCc2ccco2)c(Br)c1	n	n	n	n	n	n	n	n
Cc1ccc(NC(=O)Cn2cc(C=O)c3ccccc32)cc1	n	n	n	n	n	n	x	x
C[C@@H]1CN([C@@H](C)CO)S(=O)(=O)c2ccc(Br)cc2O[C@H]1CN(C)C(=O)CN(C)C	x	x	+	x	x	x	n	n
CCC(C)c1c(O)nc(SCC(=O)N2CCOCC2)[nH]c1=O (stereo unspecified)	n	x	n	n	n	n	n	n
COc1cc(C(=O)OC(C)C(=O)N2CCCC2)cc2c1OCCO2 (stereo unspecified)	n	n	n	n	n	n	n	n
COc1ccc(C2=Nc3ccccc3N(C(=O)Cc3cc(OC)cc(OC)c3)C2C(=O)NC(C)(C)C)cc1 (stereo unspecified)	x	x	n	x	x	x	x	x
Cc1cc(C)nc(/N=C(\NC(=O)C(C)(C)C)Nc2ccccc2)n1	n	n	n	n	n	n	x	x
NC(=O)CCC(NS(=O)(=O)c1ccc(Cl)cc1)C(=O)NCC1CCCCC1 (stereo unspecified)	n	n	n	n	n	n	n	n
CCCCOc1ccc(C(O)(CCC)CCN2CCOCC2)cc1 (stereo unspecified)	n	n	n	n	n	n	n	n
COc1ccc(N2CCN(C(=O)CSc3nnc(CNc4ccccc4)o3)CC2)cc1	n	n	n	n	n	n	n	n
Cc1ccc(S(=O)(=O)CCSc2nc(C)cc(C)c2C#N)cc1	n	n	+	n	n	n	n	n
CC1CC(C)CN(S(=O)(=O)c2ccc3c(c2)n(C)c(=O)c(=O)n3C)C1 (stereo unspecified)	n	n	n	n	n	n	x	x
CC(=O)Nc1ccc(N=NN2CCOCC2)cc1	n	n	n	n	n	n	n	n
CC1=NNC(=O)C1CC(=O)N/N=C/C(Br)=C/c1ccccc1 (stereo unspecified)	n	n	n	n	n	n	x	x

Screens from PubChem.
